Experimental data from PubChem BioAssay (NCATS).
Results filed as inconclusive are left out. Calls of active or inactive are those of the source. The call rests on the fitted dose curve; in most records, active means well fitted curve in the direction sought with a large enough effect; inconclusive means small, poorly fitted or top-dose-only effect, or another doubt; inactive means no such curve, though single readings can be large; an effect the other way counts as inactive or inconclusive.

Key:
[1] = system: NIH3T3; assay: qHTS assay to identify novel small-molecules to repurpose for Merkel cell carcinoma treatment (AID 1296009); settings: MCC and control cell lines, CellTiter-Glo viability, 72 h; at 44.8 µM (top of the series) unless noted; further: nearly all actives have a fitted effect of over 60% in size
Method in brief: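 72 hr, 37 degree celsius; NPC 8-pt / MIPE 11-pt dose response; compound pinned in DMSO; CellTiter-Glo, 10 min RT, luminescence; normalized to no-cell and DMSO controls.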

[2] = system: C33A; assay: Primary qHTS to identify gynecologic anti-cancer compounds using libraries of approved drugs and bioactive compounds (AID 1345084); settings: Gynecologic cancer cell panel viability, ATPlite luminescence, 48 h; series mostly up to 57.5 µM; further: on the % scale 0 is the no-effect control and ±100 the full control effect; nearly all actives have a fitted effect of over 55% in size
Method in brief: (§1)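 Cell viability after 48 h drug treatment, ATPlite luminescence readout; five doses.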

[3] = system: CAOV3; assay: as above; settings: Gynecologic cancer cell panel viability, ATPlite luminescence, 48 h; series mostly up to 57.5 µM
Method in brief: as §1

[4] = system: CASKI; assay: as above; settings: Gynecologic cancer cell panel viability, ATPlite luminescence, 48 h; series mostly up to 57.5 µM
Method in brief: as §1

[5] = system: Es-2; assay: as above; settings: Gynecologic cancer cell panel viability, ATPlite luminescence, 48 h; series mostly up to 57.5 µM
Method in brief: as §1

[6] = system: HeLa; assay: as above; settings: Gynecologic cancer cell panel viability, ATPlite luminescence, 48 h; series mostly up to 57.5 µM
Method in brief: as §1

[7] = system: Hek293T; assay: as above; settings: Gynecologic cancer cell panel viability, ATPlite luminescence, 48 h, control line for the selectivity index; series mostly up to 57.5 µM
Method in brief: as §1

[8] = system: JEG-3; assay: as above; settings: Gynecologic cancer cell panel viability, ATPlite luminescence, 48 h; series mostly up to 57.5 µM
Method in brief: as §1

[9] = system: OV90; assay: as above; settings: Gynecologic cancer cell panel viability, ATPlite luminescence, 48 h; series mostly up to 57.5 µM
Method in brief: as §1

[10] = system: PA-1; assay: as above; settings: Gynecologic cancer cell panel viability, ATPlite luminescence, 48 h; series mostly up to 57.5 µM
Method in brief: as §1

[11] = system: SKOV3; assay: as above; settings: Gynecologic cancer cell panel viability, ATPlite luminescence, 48 h; series mostly up to 57.5 µM
Method in brief: as §1

[12] = system: Tov-21-G; assay: as above; settings: Gynecologic cancer cell panel viability, ATPlite luminescence, 48 h; series mostly up to 57.5 µM
Method in brief: as §1

[13] = system: Tov112D; assay: as above; settings: Gynecologic cancer cell panel viability, ATPlite luminescence, 48 h; series mostly up to 57.5 µM
Method in brief: as §1

C[C@@H]1[C@H](O)[C@@H]2OC(=O)C3=C2[C@H](CCC3)[C@@]12C[C@@H](c1ccoc1)OC2=O
inactive: outcome [1] | Potency [2] | Potency [3] | outcome [4] | Potency [5] | Potency [6] | Potency [7] | Potency [8] | Potency [9] | Potency [10] | Potency [11] | Potency [12] | Potency [13]

C=C(C(=O)O)[C@@H]1CC[C@H](C)[C@@H]2CC(=O)C(C)=C2C1
inactive: outcome [1] | Potency [2] | Potency [3] | outcome [4] | Potency [5] | Potency [6] | Potency [7] | Potency [8] | Potency [9] | Potency [10] | Potency [11] | Potency [12] | Potency [13]

CC1=CCC2C(C)(C)CCCC2(C)C1CC12OC1C(O)C(CO)=CC2O (configuration not stated)
inactive: outcome [1] | Potency [2] | Potency [3] | outcome [4] | Potency [5] | Potency [6] | Potency [7] | Potency [8] | Potency [9] | Potency [10] | Potency [11] | Potency [12] | Potency [13]

CC1=C2CC(=O)C(C)CC/C=C(\C)CC2(O)OC1=O (configuration not stated)
inactive: outcome [1] | Potency [2] | Potency [3] | outcome [4] | Potency [5] | Potency [6] | Potency [7] | Potency [8] | Potency [9] | Potency [10] | Potency [11] | Potency [12] | Potency [13]

O=C(O)[C@H](Cc1ccccc1)Oc1ccc(-c2ccccc2)cc1
inactive: outcome [1] | Potency [2] | Potency [3] | outcome [4] | Potency [5] | Potency [6] | Potency [7] | Potency [8] | Potency [9] | Potency [10] | Potency [11] | Potency [12] | Potency [13]

CC/C=C/C(O)C(O)C1=C(C)C(=O)C2(O1)C(=O)NC(OC)(C(=O)c1ccccc1)C2O (configuration not stated)
inactive: outcome [1] inactive [at 17.4 µM] | Potency [2] | Potency [3] | outcome [4] | Potency [5] | Potency [6] | Potency [7] | Potency [8] | Potency [9] | Potency [10] | Potency [11] | Potency [12] | Potency [13]

CC(C)C(NC(=O)c1ccc(O)cc1)C(=O)N1CCCC1C(=O)Nc1c(O)cccc1C(=O)O (configuration not stated)
inactive: outcome [1] inactive [at 17.4 µM] | Potency [2] | Potency [3] | outcome [4] | Potency [5] | Potency [6] | Potency [7] | Potency [8] | Potency [9] | Potency [10] | Potency [11] | Potency [12] | Potency [13]

C=C(C(=O)O)[C@@H]1CC[C@@]2(C)CC[C@@H](O)C(=C)C2C1 (some centres not stated)
inactive: outcome [1] | Potency [2] | Potency [3] | outcome [4] | Potency [5] | Potency [6] | Potency [7] | Potency [8] | Potency [9] | Potency [10] | Potency [11] | Potency [12] | Potency [13]

CC(CCO)CCC1C2(C)CCCC(C)(C)C2CC[C@@]1(C)O (some centres not stated)
inactive: outcome [1] | Potency [2] | Potency [3] | outcome [4] | Potency [5] | Potency [6] | Potency [7] | Potency [8] | Potency [9] | Potency [10] | Potency [11] | Potency [12] | Potency [13]

CC(C)(C)NS(=O)(=O)c1ccc(-c2ccc3[nH]nc(N)c3c2)cc1
inactive: outcome [1] | Potency [2] | Potency [3] | outcome [4] | Potency [5] | Potency [6] | Potency [7] | Potency [8] | Potency [9] | Potency [10] | Potency [11] | Potency [12] | Potency [13]

C=CCC1=C[C@]2(OC)[C@H](C)[C@@H](c3ccc(OC)c(OC)c3)O[C@]2(OC)CC1=O
inactive: outcome [1] | Potency [2] | Potency [3] | outcome [4] | Potency [5] | Potency [6] | Potency [7] | Potency [8] | Potency [9] | Potency [10] | Potency [11] | Potency [12] | Potency [13]

Cc1cn2cc(CC(=O)N3CCC4(CC3)CN(Cc3ccc(-n5nccn5)cc3Cl)C4)nc2s1
inactive: outcome [1] | Potency [2] | Potency [3] | outcome [4] | Potency [5] | Potency [6] | Potency [7] | Potency [8] | Potency [9] | Potency [10] | Potency [11] | Potency [12] | Potency [13]

C=C(C)[C@@H]1CC[C@]2(CO)CC[C@]3(C)[C@H](CC[C@@H]4[C@@]5(C)CC[C@H](O)C(C)(C)[C@@H]5CC[C@]43C)[C@@H]12
inactive: outcome [1] inactive [at 17.4 µM] | Potency [2] | Potency [3] | outcome [4] | Potency [5] | Potency [6] | Potency [7] | Potency [8] | Potency [9] | Potency [10] | Potency [11] | Potency [12] | Potency [13]

C=C1CC[C@]2(C(=O)O[C@@H]3O[C@H](CO)[C@@H](O)[C@H](O)[C@H]3O)CC[C@]3(C)C(=CCC4[C@@]5(C)C[C@H](O)[C@@H](O[C@@H]6O[C@H](C(=O)O)[C@@H](O)[C@H](O)[C@H]6O)[C@](C)(C=O)C5CC[C@]43C)C2C1 (some centres not stated)
inactive: outcome [1] inactive [at 9.27 µM] | activity change, negative = cytotoxicity [2] 1.71% [at 11.6 µM] | activity change, negative = cytotoxicity [3] -2.86% [at 11.6 µM] | activity change, negative = cytotoxicity [4] -3.95% [at 11.6 µM] | activity change, negative = cytotoxicity [5] 1.14% [at 11.6 µM] | activity change, negative = cytotoxicity [6] 4.56% [at 11.6 µM] | activity change, negative = cytotoxicity [7] 2.33% [at 11.6 µM] | activity change, negative = cytotoxicity [8] -0.564% [at 11.6 µM] | activity change, negative = cytotoxicity [9] 2.48% [at 11.6 µM] | activity change, negative = cytotoxicity [10] 8.86% [at 11.6 µM] | activity change, negative = cytotoxicity [11] -9% [at 11.6 µM] | activity change, negative = cytotoxicity [12] 6.07% [at 11.6 µM] | activity change, negative = cytotoxicity [13] 5.76% [at 11.6 µM]
